Bioassay records from PubChem BioAssay.
An excerpt weighted towards active compounds, which were near 3.5% of everything screened.
BoNT-A LC inh2 – BoNT A light chain protease inhibition | multiplex microsphere protease substrate cleavage, flow cytometry | inhibition, % at 10 µM | hit rate 0.17% among 360,000 | AID 588499; note: plate controls were buffer without enzyme for full effect and enzyme alone for no effect
Anthrax LF prot – anthrax lethal factor protease inhibition | hit rate 0.12% among 360,000 | inhibition, % at 10 µM | multiplex microsphere protease cleavage assay, LF | AID 588501; note: plate controls were buffer without enzyme for full effect and enzyme alone for no effect
Target sequence (P15917 whole entry, looked up): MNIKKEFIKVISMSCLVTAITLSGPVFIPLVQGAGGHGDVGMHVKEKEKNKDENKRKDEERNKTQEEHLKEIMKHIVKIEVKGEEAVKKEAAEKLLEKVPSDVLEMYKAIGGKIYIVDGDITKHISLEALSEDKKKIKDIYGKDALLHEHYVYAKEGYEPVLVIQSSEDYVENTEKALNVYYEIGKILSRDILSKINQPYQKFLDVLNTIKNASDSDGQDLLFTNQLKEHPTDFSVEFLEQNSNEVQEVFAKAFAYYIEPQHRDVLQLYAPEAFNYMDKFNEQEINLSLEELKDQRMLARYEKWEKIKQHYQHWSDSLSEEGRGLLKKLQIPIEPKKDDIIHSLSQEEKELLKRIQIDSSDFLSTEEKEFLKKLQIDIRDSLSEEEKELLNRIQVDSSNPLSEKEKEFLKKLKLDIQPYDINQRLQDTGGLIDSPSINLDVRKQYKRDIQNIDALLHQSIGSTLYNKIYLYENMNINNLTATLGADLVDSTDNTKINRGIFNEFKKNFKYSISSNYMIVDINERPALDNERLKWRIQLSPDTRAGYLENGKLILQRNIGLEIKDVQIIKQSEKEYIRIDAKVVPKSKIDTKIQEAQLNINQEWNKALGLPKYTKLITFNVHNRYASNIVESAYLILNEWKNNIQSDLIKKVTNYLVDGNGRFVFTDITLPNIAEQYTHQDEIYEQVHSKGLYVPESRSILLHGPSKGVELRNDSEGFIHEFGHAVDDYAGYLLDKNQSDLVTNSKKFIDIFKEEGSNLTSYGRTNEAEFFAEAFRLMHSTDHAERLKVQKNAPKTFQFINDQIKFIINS
BoNT-F LC inh – BoNT F light chain protease inhibition; Multiplex microsphere protease cleavage assay, flow cytometry; inhibition, % at 10 µM; hit rate 0.22% among 360,000; in the data active = inhibition above about 35%, passing the limit was not always enough; inconclusive = no clear call, values can overlap the other calls; note: plate controls were buffer without enzyme for full effect and enzyme alone for no effect
Autofluor counter – compound fluorescence in toxin protease inhibitor counterscreen | AID 624483 | fluorescence intensity (concentration not given with the values) | hit rate 3.1% among 360,000 | compound autofluorescence counterscreen, microsphere flow cytometry; hits give high values; in the data active = fluorescence intensity above about 16000; inconclusive = no clear call, values can overlap the other calls
Active calls of the source: *; ? = inconclusive; . = not tested or not shown. Cut-off read from the data, not from the text of the source, unless noted: active = inhibition above about 30%; inconclusive = no clear call, values can overlap the other calls; inactive = below that.

SMILES	BoNT-A LC inh2	Anthrax LF prot	BoNT-F LC inh	Autofluor counter
Cc1cc(C)nc(Nc2n[nH]c(COc3ccc4ccccc4c3)n2)n1	1	-1	-1	22079*
CN(C)c1ccc(P(=O)(OCc2ccccc2)C(O)c2cccnc2)cc1 (centres undefined)	0	0	1	20409*
COc1ccc(Cl)cc1NC(=O)Nc1ccc(Br)cn1	?	-3	-6	17461*
COc1ccc(OC)c(NC(=O)CNC(=O)c2cccs2)c1	?	-5	1	21327*
CCOc1ccccc1N=c1oc2cc(O)ccc2cc1C(=O)NCC1CCCO1 (centres undefined)	-1	-5	-3	16487*
CCOC(=O)c1cnc(-n2nc(C)cc2C)nc1Nc1cccc(C(=O)O)c1	1	1	3	21795*
CC1C(c2ccc3c(c2)OCO3)c2cc3c(cc2OC1N1CCOCC1)OCO3 (centres undefined)	-1	-4	-14	2691
COc1ccccc1-c1cc2nc(-c3ccccc3)cc(N3CCN(C(=O)c4ccco4)CC3)n2n1	-1	-3	-5	3780
CCCCNC(=S)NNC(=O)c1ccco1	0	-2	0	16637*
O=C(Nc1cccc(C(F)(F)F)c1)c1cccn(Cc2ccc3c(c2)OC(F)(F)O3)c1=O	-2	0	-2	20449*
Nc1c(N2CCCC2)cc(Cl)c2nonc12	0	-40	-47	9434
N#Cc1cc(Sc2ccccn2)c(Sc2ccccn2)cc1C#N	-3	2	-4	17696*
O=C(Nc1ccc(Cl)cc1C(=O)NCCN1CCOCC1)c1ccc(Cl)cc1Cl	0	-4	-6	9187
CCOC(=O)C1(C)CCCN(C(=O)c2cccc3ccccc23)C1 (centres undefined)	0	3	2	2844
Cc1ccccc1NC(=S)N(C)C1(c2ccccc2Cl)CCCCC1=O (centres undefined)	2	-1	0	23061*
c1ccc2c(c1)oc1c(N3CCOCC3)ncnc12	0	0	-2	2705
Cc1ccc(OCCC(=O)OCC(=O)N2CCN(S(=O)(=O)c3ccc(C)cc3)CC2)cc1	-83	-20	-127	26716*
Cc1ccc2nc(-c3ccc(F)cc3)c(CC3CCCCC3)n2c1	1	6	11	6669
CC1(C(=O)NS(=O)(=O)c2ccc(Cl)cc2)CCN1C(=O)Cc1ccccc1Cl (centres undefined)	0	2	0	3651
O=[N+]([O-])c1ccc2oc(/C=C/c3ccc(O)cc3)nc2c1	0	-9	-3	3789
Cc1cc(C)c(C(=O)CSc2nc3ccccc3c(=O)[nH]2)cc1C	-1	-2	-5	4376
COC(=O)C1(C(=O)OC)NOC2C(=O)N(c3ccccc3)C(=O)C21 (centres undefined)	?	1	0	22517*
O=C(O)c1ccc(N2N=C(c3ccccc3)CC2c2ccccc2)cc1 (centres undefined)	2	1	?	2826
Cc1cc(C)c2cc(C#N)c(NCCCNC(=O)CCC(=O)O)nc2c1	?	-2	2	21922*
COc1c(C)cc(Br)cc1C(=O)O	0	-5	-2	22363*
SMILES	BoNT-A LC inh2	Anthrax LF prot	BoNT-F LC inh	Autofluor counter
COc1ccccc1-c1cc(C(=O)NCCc2ccccc2)no1	-2	-2	-28	3860
Cc1ccccc1-n1c(=O)c(C#N)cc2c(=O)n3ccccc3nc21	?	0	-7	21339*
CCCCCCc1nc2ccccc2c(=O)n1NC(=O)c1c(O)c2c(n(CC(C)C)c1=O)CCCC2	0	-4	-29	4770
COc1ccc(NC(=O)C2CCN(C(=O)c3ccccc3)CC2)c(OC)c1	0	-5	-12	8888
CCOC(=O)C1CCCN(C(=O)c2cc3c(C)nc4ccccc4c3o2)C1 (centres undefined)	0	1	3	22194*
c1ccc(COCCN2CCN(CCOCc3ccccc3)CC2)cc1	-2	-5	-1	16853*
COCc1nc2ccccc2n1Cc1cccc(C)c1	-2	-1	-5	16897*
C=CCn1c(-c2cccn(Cc3ccccc3)c2=O)n[nH]c1=S	-6	-3	-6	21465*
CSCC(C)N1CCC(N2CCC(C(=O)NCc3ccccn3)CC2)CC1 (centres undefined)	-2	2	-8	5835
Cc1cc2c(c(=O)n1CCN(C)C)C(c1ccc(Cl)cc1)C(C#N)=C(N)O2 (centres undefined)	?	-2	-7	24829*
Cc1nc(-c2ccccc2)cc(N2CCCC2)n1	?	-1	2	23051*
CCC1=C(Nc2ccccc2)COC1=O	0	-4	-8	2947
O=C(Cn1nnc(-c2cccc(C(F)(F)F)c2)n1)N1CCOCC1	1	-4	1	22585*
